This note sets out measurements from PubChem BioAssay (NCATS).

Values joined by “and” are separate entries in the source; they are usually repeats but may differ in a detail not shown here. Identical values can stand only once. Unmarked numbers belong to inactive results. Results filed as inconclusive are left out. Active and inactive are the calls of the source. Unless noted, the call rests on the fitted dose curve; in most records, active means well fitted curve in the direction sought with a large enough effect in the repeat runs; inconclusive means weak or mixed curves; inactive means no such curve, though single readings can be large; an effect the other way counts as inactive or inconclusive.

Assay [1] in a line: qHTS assay for small molecule agonists of the antioxidant response element (ARE) signaling pathway (AID 651741; active means well fitted activation curve with a large enough effect in the signal ratio; the % refers to the signal ratio; further: potency means the concentration at half of the fitted maximal effect; on activation: % of control where 0% means no effect). The gist of the method:
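HepG2 ARE-bla cells plated at 2,000 cells/well and incubated 5 h at 37 C/5% CO2 received 23 nL compound in DMSO. After 16 h at 37 C, LiveBLAzer B/G FRET substrate was applied for 2 h at room temperature and fluorescence read.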
Background: In qHTS, concentration-response curves come from the screen itself.

Assay [2] can be described thus: qHTS assay for small molecule activators of the p53 signaling pathway (AID 651743; active means well fitted activation curve with a large enough effect in the signal ratio, not every such curve was filed as active; the % refers to the signal ratio; further: series mostly up to about 92 µM; % of control where 0% means no effect). Particulars: HCT-116 p53RE-bla, beta-lactamase FRET ratio, 16 h; activation: stronger effect = higher value. A digest of the protocol:
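HCT-116 p53RE-bla, 4,000 cells/well; 5 h settle; cpd/DMSO 16 h, 37 C; LiveBLAzer B/G 2 h RT; fluorescence intensity.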

Assay [3] in a line: qHTS assay for small molecule disruptors of the mitochondrial membrane potential - 1 hr assay (AID 651754; calls by dose curve; further: nearly all actives have a fitted effect of over 35% in size; further: potency means the concentration at half of the fitted maximal effect). The gist of the method:
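Steps: seed HepG2 cells and let attach overnight; pin-transfer compound or vehicle; incubate 1 hr at 37C; add Mito-MPS dye for 30 min; read two-channel fluorescence for monomer and aggregate forms.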

Assay [4] in a line: qHTS assay for small molecule disruptors of the mitochondrial membrane potential - 5 hr assay (AID 651755; calls by dose curve; further: nearly all actives have a fitted effect of over 40% in size; further: potency means the concentration at half of the fitted maximal effect). A digest of the protocol: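 HepG2 cells (2,000/well), attached overnight, exposed to compound 5 hr at 37C, then Mito-MPS dye 30 min. Fluorescence read for monomers (490/535 nm) and aggregates (540/590 nm).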
Assay [5] in a line: qHTS assay for environmental chemicals that activate the Aryl hydrocarbon Receptor (AhR) signaling pathway (AID 651777; active means well fitted curve in the direction sought with a large enough effect; an effect the other way counts as inactive or inconclusive; further: % of control where 0% means no effect; nearly all actives have a fitted effect of over 15% in size). The note with it: 1A2-DRE human hepatoma cells, luciferase, 24 h; stronger effect = higher value. A digest of the protocol: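 Reporter gene assay: hepatoma cells with DRE/CYP1A2-luciferase, 24 hr compound incubation at 37 C, 5% CO2, luminescence after One-Glo (30 min, RT).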

For assay [6], the target named is Peroxisome proliferator-activated receptor alpha (Homo sapiens) (UniProt Q07869). The assay is described as follows: qHTS assay for small molecule agonists of the peroxisome proliferator-activated receptor alpha (PPARalpha) signaling pathway (AID 651778; active means well fitted curve in the direction sought with a large enough effect; an effect the other way counts as inactive or inconclusive; further: % of control where 0% means no effect). Particulars: PathHunter PPARalpha complementation, chemiluminescence, 6 h; stronger effect = higher value. The gist of the method: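 Enzyme-fragment complementation assay in which ligand-bound PPARalpha translocates and forms an active enzyme that generates chemiluminescence. Cells were plated overnight, exposed to compound for 6 hr at 37 C, and then given detection reagent for 60 min at room temperature.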

The nature of assay [7]: qHTS assay for small molecule agonists of the antioxidant response element (ARE) signaling pathway measured by Nrf2-dependant transcriptional activity (AID 720636).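 Further: HepG2 cells with an ARE-driven luciferase reporter; % of control where 0% means no effect.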 The gist of the method: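 Nrf2-dependent transcription is measured in ARE-luc HepG2 cells: compound is applied for 16 hr at 37 C after a 6 hr attachment period, and luciferase activity is quantified by luminescence using ONE-Glo.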

Assay [8] in a line: qHTS assay for small molecule antagonists of the retinoid-related orphan receptor gamma (ROR-gamma) signaling pathway - cell viability counter screen (AID 720652).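 Further: CHO reporter cells with doxycycline-induced ROR-gamma expression; series mostly up to about 92 µM; compound exposure lasted 16 hr before ATP read; on the % scale 0 is the no-effect control and ±100 the full control effect.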 The gist of the method:
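Cytotoxicity is quantified via intracellular ATP (CellTiter-Glo luminescence) in doxycycline-induced CHO ROR response element-luciferase reporter cells treated with compound for 16 hr at 37 C, 5% CO2.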

Assay [9] is described as follows: qHTS assay for small molecule agonists of the antioxidant response element (ARE) signaling pathway measured by Nrf2-dependant transcriptional activity - cell viability counter screen (AID 720653). Further: on the % scale 0 is the no-effect control and ±100 the full control effect. Particulars: ARE-bla HepG2 viability, CellTiter-Glo ATP luminescence, 16 h; stronger effect = lower value. A digest of the protocol: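 ARE-bla HepG2 cells treated with compounds for 16 h at 37C; this counter screen measures viability as intracellular ATP by CellTiter-Glo luminescence after 30 min at room temperature.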

Assay [10] in a line: qHTS assay for small molecule activators of the nuclear factor-kappa B (NF-kB) signaling pathway (AID 651749; active means well fitted activation curve with a large enough effect in the signal ratio; the % refers to the signal ratio; further: series mostly up to about 77 µM; % of control where 0% means no effect). The note with it: NF-kB-bla ME-180 cells, beta-lactamase FRET ratio, 16 h; stronger effect = higher value. A digest of the protocol: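 Incubation lasted 16 hr at 37C in 5% CO2 after 23 nL compound addition to ME-180 NF-kB-bla cells. Activation appears as beta-lactamase-mediated FRET loss.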

For assay [11], the target named is Tumor necrosis factor (Homo sapiens) (UniProt P01375). Put plainly: qHTS assay to identify small molecules that stimulate Tumor Necrosis Factor-alpha (TNF-alpha) secretion (AID 651757; active means well fitted curve in the direction sought with a large enough effect in the signal ratio; the % refers to the signal ratio; further: 0% is about no effect). A digest of the protocol: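 Secreted TNF-alpha from compound-treated THP-1 cells (17 hrs, 37 C) was quantified with a homogeneous time-resolved fluorescence antibody assay.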
The target in assay [12] is Nuclear receptor ROR-gamma (Homo sapiens) (UniProt P51449). The assay is described as follows: qHTS assay for small molecule antagonists of the retinoid-related orphan receptor gamma (ROR-gamma) signaling pathway (AID 651802; active means well fitted curve in the direction sought with a large enough effect; an effect the other way counts as inactive or inconclusive;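 further: CHO cells with doxycycline-induced ROR-gamma expression; series mostly up to about 92 µM; on the % scale 0 is the no-effect control and ±100 the full control effect; nearly all actives have a fitted effect of over 60% in size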). The gist of the method:
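Antagonism is scored as a fall in luminescence from a RORE-luciferase reporter in CHO cells expressing ROR under a TET-inducible promoter, measured 16hr after doxycycline induction in the presence of compound.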

Assay [13] can be described thus: qHTS assay to identify small molecules that stimulate interleukin-8 (IL-8) secretion (AID 651758; active means well fitted activation curve with a large enough effect in the signal ratio; the % refers to the signal ratio; further: 0% is about no effect). A digest of the protocol:
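THP-1 cells (2000/well) exposed to compound 16 h at 37 C; secreted IL-8 then detected by HTRF with cryptate- and XL665-labelled anti-IL-8 antibody pair after 1-3 h at room temperature.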

For assay [14], the target named is Ubiquitin carboxyl-terminal hydrolase 2 (Homo sapiens) (UniProt O75604). Put plainly: qHTS for Inhibitors of Ubiquitin-specific Protease USP2a Using CHOP2 as the Reporter: K484 Substrate (AID 652173; active means well fitted curve in the direction sought with a large enough effect; an effect the other way counts as inactive or inconclusive;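 further: cleavage of internally quenched K48 di-ubiquitin substrate measured as rising fluorescence over time; nearly all actives have a fitted effect of over 70% in size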). The gist of the method:
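USP2 (dispensed at 5 nM) was pinned with compounds, then DiUb K48 internally quenched fluorescent substrate (dispensed at 100 nM) was added. The buffer was 20 mM Tris pH 8, 2 mM beta-mercaptoethanol and 0.05% CHAPS. Cleavage was read kinetically as rising fluorescence, Ex 525/Em 598.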

Nuclear receptor ROR-gamma (Homo sapiens), sequence (P51449 whole entry, looked up): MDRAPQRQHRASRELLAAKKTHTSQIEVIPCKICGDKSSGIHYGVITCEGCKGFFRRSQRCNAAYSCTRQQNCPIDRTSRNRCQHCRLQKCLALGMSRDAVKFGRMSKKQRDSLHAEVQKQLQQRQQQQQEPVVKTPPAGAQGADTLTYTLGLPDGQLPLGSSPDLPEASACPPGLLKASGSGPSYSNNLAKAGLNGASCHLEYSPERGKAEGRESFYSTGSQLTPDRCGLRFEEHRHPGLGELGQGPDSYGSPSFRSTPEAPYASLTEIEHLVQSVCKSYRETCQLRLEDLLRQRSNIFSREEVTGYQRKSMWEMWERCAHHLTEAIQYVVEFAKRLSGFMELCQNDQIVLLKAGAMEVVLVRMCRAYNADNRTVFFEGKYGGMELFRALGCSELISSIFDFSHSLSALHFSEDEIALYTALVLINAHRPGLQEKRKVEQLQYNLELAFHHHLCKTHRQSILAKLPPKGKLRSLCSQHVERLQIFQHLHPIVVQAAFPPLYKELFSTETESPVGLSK
Peroxisome proliferator-activated receptor alpha (Homo sapiens), sequence (Q07869 whole entry, looked up, the tested form may be a part): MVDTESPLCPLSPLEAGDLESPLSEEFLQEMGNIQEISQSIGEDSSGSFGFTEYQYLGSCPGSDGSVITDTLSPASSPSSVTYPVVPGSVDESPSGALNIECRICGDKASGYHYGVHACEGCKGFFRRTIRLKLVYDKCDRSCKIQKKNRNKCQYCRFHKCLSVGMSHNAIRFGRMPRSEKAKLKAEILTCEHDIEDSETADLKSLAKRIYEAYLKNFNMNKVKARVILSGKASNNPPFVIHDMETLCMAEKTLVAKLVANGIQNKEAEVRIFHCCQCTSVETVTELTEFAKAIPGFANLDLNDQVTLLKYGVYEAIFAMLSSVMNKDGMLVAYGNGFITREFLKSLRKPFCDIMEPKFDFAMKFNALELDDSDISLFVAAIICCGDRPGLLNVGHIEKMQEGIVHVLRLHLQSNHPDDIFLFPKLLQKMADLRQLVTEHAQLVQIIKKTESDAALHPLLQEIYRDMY
Tumor necrosis factor (Homo sapiens), sequence (P01375 whole entry, looked up): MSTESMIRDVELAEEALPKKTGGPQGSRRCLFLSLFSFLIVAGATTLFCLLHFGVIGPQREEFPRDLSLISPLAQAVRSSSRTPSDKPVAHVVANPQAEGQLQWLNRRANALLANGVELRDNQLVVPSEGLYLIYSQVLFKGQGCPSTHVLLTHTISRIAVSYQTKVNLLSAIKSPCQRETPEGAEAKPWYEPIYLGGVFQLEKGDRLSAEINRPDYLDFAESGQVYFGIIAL
Ubiquitin carboxyl-terminal hydrolase 2 (Homo sapiens), sequence (O75604 whole entry, looked up): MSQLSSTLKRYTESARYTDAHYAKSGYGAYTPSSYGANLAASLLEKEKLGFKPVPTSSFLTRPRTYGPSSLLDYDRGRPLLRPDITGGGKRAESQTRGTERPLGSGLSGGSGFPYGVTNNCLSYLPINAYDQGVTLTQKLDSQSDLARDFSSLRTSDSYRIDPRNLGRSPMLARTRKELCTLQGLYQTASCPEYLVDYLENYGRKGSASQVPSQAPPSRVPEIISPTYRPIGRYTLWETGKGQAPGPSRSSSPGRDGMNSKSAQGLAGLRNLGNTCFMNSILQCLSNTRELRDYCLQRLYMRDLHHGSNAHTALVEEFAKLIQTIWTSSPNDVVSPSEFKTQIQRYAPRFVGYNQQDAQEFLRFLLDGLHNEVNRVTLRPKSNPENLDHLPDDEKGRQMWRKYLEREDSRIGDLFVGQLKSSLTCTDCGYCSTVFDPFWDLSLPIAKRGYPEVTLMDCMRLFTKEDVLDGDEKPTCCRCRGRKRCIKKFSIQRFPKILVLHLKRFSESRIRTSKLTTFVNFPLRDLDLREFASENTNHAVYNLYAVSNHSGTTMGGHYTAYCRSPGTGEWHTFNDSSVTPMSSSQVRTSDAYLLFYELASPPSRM

For `CCCCCCCCCCCCCCCC(=O)OC(C)C`, the Potency in assay [1] is 54.5 µM (active).

`CN1C[C@H](C(=O)N[C@]2(C)O[C@@]3(O)[C@@H]4CCCN4C(=O)[C@H](Cc4ccccc4)N3C2=O)C=C2c3cccc4[nH]cc(c34)C[C@H]21`: the Potency in assay [1] was 37.6 µM (active); in assay [3], 11.9 µM (active); in assay [4] it was 11.9 µM (active). The activation in assay [2] is -2.39% and -2.48%; in assay [5], 6.16% and 6.48%. Further, the max response in assay [6] is -3.76% and -6.49%; in assay [9], -19% and -17.1%. Besides, the call in assay [7] and in [8] was inactive.

As to `CCC(C)(C)c1ccc(O)cc1`, the Potency entry in assay [1] and in assay [12] was “inactive” throughout. The activation was 0.115% and -4.79% in [2]; -2.14% and 1.1% in assay [10]; 0.262% and -0.822% in assay [5]. For the same compound, the result in assay [11], in [7] and in [8] was inactive. Moreover, the max response in assay [6] was 5.88% and -1.73%; in assay [9] it was -17% and -1.76%.

Turning to `Clc1ccc(C(c2ccc(Cl)cc2)C(Cl)(Cl)Cl)cc1`, in assay [1], the Potency is 66.8 µM (active). The activation in assay [2] was 2.65%; in assay [10], 2.81%; in assay [5], 0.0892% and -0.298%. Also, the Potency result in assay [3] and in assay [4] was “inactive” in each case. Moreover, the result in assay [11] and in assay [7] was inactive. Further, the max response in [6] was 4.34% and 1.18%; in [9] it was -18.5% and -23.5%.

Consider `Nc1ccccc1`, for which the Potency entry in assay [1] and in assay [12] was “inactive” throughout. In addition, the activation in assay [2] is 1.3%. Moreover, the call in assay [11], in assay [13], in assay [7] and in assay [8] was inactive. Besides, the max response in assay [6] is 7.46%; in assay [9], -9.58%.

As to `CC(C)NC(C)C`, the Potency entry in assay [1] and in [12] was “inactive” in each case. Moreover, the figures for the activation in assay [2], in assay [10] and in assay [5] were -4.28%, -1.54% and -1.71%, respectively. Also, the result in assay [11], in assay [7] and in [8] was inactive. In addition, the max response in assay [6] was 0.708%; in [9] it was -19.4%.

For `[N-]=[N+]=CC(=O)OC[C@H](N)C(=O)O`, in [1], the Potency entry was “inactive”. Besides, the activation in [2] is -0.27%; in [10] it was -0.449%. Moreover, the max response was 0.305% in assay [6] and -15% in assay [9]. In assay [7], the call was inactive.

Consider `COc1cc(OC)c(OC)cc1C=O`, for which the Potency result in assay [1], in [3], in assay [4] and in assay [12] was “inactive” in each case. Moreover, the activation in assay [2] was -3.74%; in assay [10] it was 2%. In addition, the compound was called inactive in [11], in assay [7] and in assay [8]. Also, the max response in assay [6] is 0.405%; in assay [9] it was 3.08%.

Regarding `CC(C)(C)c1ccc(O)cc1`, in assay [1], the Potency result is “inactive”. Further, the activation in assay [2] was -2.47%; in assay [5], 0.343%. The compound was called inactive in [7]. In assay [9], the max response is -7.43%.

Consider `COP(=S)(OC)Oc1ccc(SC)c(C)c1`, for which the Potency result in assay [1], in assay [4] and in assay [12] was “inactive” each time. Further, the activation is -1.52% and -0.273% in assay [2]; -0.287% and 1.27% in assay [10]. The compound was classed as inactive in assay [11], in [13], in assay [7] and in assay [8]. The max response in assay [6] is 6.43% and 7.61%; in [9], -8.21% and -17%.

Consider `C[C@]1(O)CC[C@H]2[C@@H]3CCC4=CC(=O)CC[C@]4(C)[C@@]3(F)[C@@H](O)C[C@@]21C`, for which the activation was -1.51% in [2], -0.7% in assay [10] and 0.165% in assay [5]. Also, the Potency entry in assay [3] and in [4] was “inactive” in each case. Further, the call in assay [11], in [13], in assay [7] and in assay [8] was inactive. Moreover, the results for the max response in assay [6] and in [9] were 3% and -5.41%, respectively.

`COP(=S)(OC)Oc1cc(Cl)c(Cl)cc1Cl`: the Potency in [1] is 24.3 µM (active). In addition, the results for the activation in assay [2], in assay [10] and in assay [5] were -3.16%, -1.3% and 2.9%, respectively. The max response was -0.715% in assay [6] and -0.922% in [9]. For the same compound, the result in assay [7] was inactive.

In the case of `C[C@]12CCC(=O)C=C1CC[C@@H]1[C@@H]2CC[C@]2(C)C(=O)CC[C@@H]12`, the Potency entry in assay [3] and in [4] was “inactive” throughout.

Consider `C[C@]12CCC(=O)C=C1CC[C@@H]1[C@@H]2CC[C@@]2(C)[C@H]1CC[C@]2(C)O`, for which the compound was classed as inactive in assay [13].

As to `Cc1cc(NS(=O)(=O)c2ccc(N)cc2)no1`, the outcome in [14] was inactive.
